Source: PubChem BioAssay
Hits are enriched below; roughly 2.5% of the tested compounds scored in any of these assays.
Efflux pump mplx = inhibitors of Candida efflux pumps in yeast, primary screen, S. cerevisiae, Nile Red, multiplex; S. cerevisiae Candida pump triplex; inhibition, % at 10 µM; hit rate 0.44% among 330,000;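 active = plate passing quality check with inhibition over a set limit, or well fluorescence over plate mean plus 4 SD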;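 note: Nile Red retained in pooled yeast measured as flow cytometry median fluorescence; 0% = buffer negative control and 100% = Enniatin B positive control; higher means more Nile Red kept so more efflux inhibition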
ATG4B inhibitor = ATG4B protease inhibitors, primary screen, biochemical, fluorescence, uHTS; Cysteine protease ATG4B (Homo sapiens), Q9Y4P1; ATG4B cleavage of LC3-PLA2, NBD-HPC fluorescence, 1 h; inhibition, % at 8.33 µM; hit rate 0.51% among 340,000; in the data active = inhibition above about 40%
Target sequence (Q9Y4P1 whole entry, looked up): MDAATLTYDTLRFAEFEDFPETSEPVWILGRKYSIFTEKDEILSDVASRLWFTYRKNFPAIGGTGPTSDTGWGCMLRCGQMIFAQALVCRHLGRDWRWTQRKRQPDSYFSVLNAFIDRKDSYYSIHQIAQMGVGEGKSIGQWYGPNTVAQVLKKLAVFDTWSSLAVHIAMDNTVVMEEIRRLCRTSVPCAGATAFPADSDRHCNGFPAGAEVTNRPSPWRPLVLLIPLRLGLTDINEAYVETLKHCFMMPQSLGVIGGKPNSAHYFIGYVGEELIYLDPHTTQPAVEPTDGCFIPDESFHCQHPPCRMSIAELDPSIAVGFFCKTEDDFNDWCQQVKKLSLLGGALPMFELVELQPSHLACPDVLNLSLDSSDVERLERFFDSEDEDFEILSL
V-ATPase pHluor = regulators of yeast V-ATPase proton pumping, primary screen, pHLuorin cytosolic pH fluorescence; S. cerevisiae; hit rate 0.37% among 350,000; response, % at 10 µM; in the data active = response mostly above about 7.3%, no sharp cut-off; inactive = mostly below about 5.4%; note: actives read high
AI-2 QS modul = Vibrio harveyi AI-2 quorum sensing modulators, primary screen, JMH597 strain, luminescence/OD600 ratio | Vibrio harveyi JMH597 AI-2 luminescence/OD600 ratio, 9 h; stronger effect = lower value; strain lacks LuxN and CqsS sensors; 0 = neutral-control median | activity change, % at 7.5 µM | hit rate 0.4% among 300,000 | AID 2094, 2009; in the data active = activity change below about -75%, passing the limit was not always enough;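 note: luminescence divided by OD600 gain over 9 h not by final OD600 alone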
Mot1-301 SUMO = yeast Mot1-301 growth rescue at high temperature, primary screen, SUMOylation pathway inhibitor project, S. cerevisiae, ATP luminescence, 38.5C; S. cerevisiae Mot1-301 growth rescue; percent above DMSO median, 100 means doubled; growth rescue, % at 18.8 µM; hit rate 1% among 320,000; AID 2716, 2010;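 active = every valid replicate shows activation above 250% relative to neutral control wells; inactive = the rest, any valid replicate at or below 250%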;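 note: OY570 slx delta 5 strain wells were the positive control but not used for scaling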
Yeast Mot1 SUMO = growth restoration of Mot1-301 yeast on galactose, dose response, SUMO pathway inhibitor project, whole organism, S. cerevisiae, ATP luminescence, cherry-picked samples. growth activity, percent, % at 42 µM. shares compounds with Mot1-301 SUMO. S. cerevisiae Mot1-301 galactose growth, 24 h; -100 = growth of slx-deleted rescue strain. AID 493004, 2010. 2,300 tested, under 10 active;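 active = Signal drops as the depositor expects, and the fitted half-maximal dose is no more than ten times the top valid tested dose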;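 note: more negative values mean stronger growth rescue toward the control strain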
The depositor's hits bear a star; . = no result shown; + = active, no number; [ ] = remark or other dose.

SMILES	Efflux pump mplx	ATG4B inhibitor	V-ATPase pHluor	AI-2 QS modul	Mot1-301 SUMO	Yeast Mot1 SUMO
COc1ccc(C(CCNCc2ccc(F)cc2)c2ccc(F)cc2)cc1 (stereo not given)	0	7	2	13	12	.
O=C(N/N=C/c1ccccc1)c1[nH]c2ccc(Br)cc2c1-c1ccccc1	0	-1	0	7	491*	0
COC(=O)c1cc(NC(=O)CSC2=NCCS2)cc(C(=O)OC)c1	0	-1	2	16	124	.
COc1ccccc1NC(=O)CN(c1ccc(C)cc1)S(=O)(=O)c1c(C)n[nH]c1C	0	-13	5	14	981*	1
O=[N+]([O-])c1ccc(/C=N/Nc2ccccn2)cc1	0	-2	-2	14	7	.
Cc1c(OC(C)C(=O)N2C[C@H]3C[C@@H](C2)c2cccc(=O)n2C3)ccc2c3c(c(=O)oc12)CCCC3 (stereo not given in full)	0	0	0	20	684*	1
Cc1ccc(Sc2cnccc2C#N)cc1	0	-6	2	13	618*	2
N#Cc1nc(-c2ccc(F)cc2)oc1NCc1ccco1	0	2	-3	-59	-1	.
O=C(Nc1ccc2c(c1)oc1ccccc12)C1CC1	0	-7	2	11	+	0
Cc1ccc(/C=C2\SC(=S)N(NS(=O)(=O)c3ccc(C)cc3)C2=O)cc1	0	13	0	47	-23	.
Cc1ccc(/C=C/C(=O)OCC(=O)N(CC(C)C)c2c(N)n(Cc3ccccc3)c(=O)[nH]c2=O)o1	0	-6	-2	.	812*	0[21 µM]
Cc1ccnn1-c1ccc(C(=O)NCc2ccccc2CN2CCOCC2)cc1	0	-11	-3	.	17	.
O=C(Nc1nnc(COc2ccc(F)cc2)s1)c1cccs1	0	-5	2	2	940*	-1
c1cncc(-c2nc(N3CCOCC3)c3c4c(sc3n2)CCC4)c1	0	27	-2	10	.	.
c1ccc(-c2csc(N3CCN(c4ccccn4)CC3)n2)cc1	0	8	4	10	699*	0
O=C(COc1ccc(F)cc1Cl)N(Cc1nnc(-c2ccccc2Cl)o1)C1CC1	4	-4	1	55	510*	0
N#Cc1c(Cn2cncn2)nc(=O)n(-c2ccc(Cl)cc2)c1N	0	6	-5	3	+	0
CCCNC(=O)CN(c1ccc(F)cc1)S(=O)(=O)c1ccc2c(c1)OCCO2	0	7	-2	12	847*	0
Cc1cc(C(=O)COc2cccc3cccnc23)c(C)n1C	0	6	-1	25	598*	0
COc1ccccc1NS(=O)(=O)c1cc2c3c(c1)CCN3C(=O)CC2	0	1	-3	-8	-20	.
CC1CCCCC1N=CC1=C(O)CC(C)(C)CC1=O (stereo not given)	-1	0	.	13	385*	0
CCn1cc(C(=O)N2CCN(c3ccc(OC)cc3)CC2)c(=O)c2cc(S(=O)(=O)N3CCOCC3)ccc21	0	-6	-2	10	798*	-1
CC(=O)C(C(c1ccccc1)c1c[nH]c2ccccc12)[N+](=O)[O-] (stereo not given)	0	-3	3	14	402*	-1
C=CCN1c2ccccc2[C@]23C[C@@H](C(=O)OC)N=C2NC(C(=O)OC)=C(C(=O)OC)[C@H]13	0	-23	-2	8	834*	-1
Cc1cc(NC(=O)CN2C(=O)NC(C)(c3ccc(OC(F)F)cc3)C2=O)no1 (stereo not given)	0	-11	4	-74	13	.
SMILES	Efflux pump mplx	ATG4B inhibitor	V-ATPase pHluor	AI-2 QS modul	Mot1-301 SUMO	Yeast Mot1 SUMO
COc1cccc2[nH]c(=O)c(-c3ccccc3)cc12	0	-12	-1	22	453*	-1
O=C(CCc1ccccc1)NNC(=S)Nc1ccc(F)cc1	0	4	3	10	377*	-1
COc1ccccc1CNC(=O)CSc1ccc(-c2cccc([N+](=O)[O-])c2)nn1	0	4	-1	2	-19	.
CC(C)(C)c1cc(NCCCn2ccnc2)n2ncc(-c3ccc(Cl)cc3)c2n1	0	23	2	21	622*	-1
CCCCN(C)CCCNC(=O)c1cn(CC)c2ccc(S(=O)(=O)N3CCc4ccccc4C3)cc2c1=O	0	-5	-2	5	-1	.
CCOC(=O)C1=C(C)Nc2ncnn2C1/C=C/c1ccccc1 (stereo not given)	-1	3	-1	3	613*	0
Cc1cccc(NC(=O)c2ccccc2NC(=O)c2ccco2)c1	0	-5	-1	2	12	.
CCN(C(=O)COc1ccc(F)cc1Br)c1c(N)n(Cc2ccccc2)c(=O)[nH]c1=O	0	-4	0	.	-27	.
COc1ccccc1N1CCN(C(=O)CCC(=O)N2CCN(c3ccc(F)cc3)CC2)CC1	0	-3	2	1	412	.
O=C1/C(=C/c2ccco2)CCc2ccccc21	0	21	1	17	-10	.
O=C(CCC(F)(F)F)N1CCCC(CO)(CCc2ccccc2)C1 (stereo not given)	0	-1	-1	-1	738*	1
CNC(=O)c1cccc(NC(=O)c2cc(-c3ccccc3)nc3c2cnn3C(C)C)c1	0	-4	-1	.	-5	.
COc1ccc2[nH]c3c(c2c1)CCN1C(=O)C(CC(=O)NC/C=C(\C)CCC=C(C)C)C[C@H](C(=O)N2CCOCC2)[C@@]31CCC1CCCC1 (stereo not given in full)	1	2	2	.	.	.
Cc1ccc(C(=O)c2cc([N+](=O)[O-])ccc2N2CCCCC2)cc1C	1	-5	-1	22	500*	0
CCN1CCCC1CNC(=O)c1c(O)c2c([nH]c1=O)CCCC2 (stereo not given)	0	-7	0	-1	8	.
Nc1nnc(CC(=O)N2CCCCC2)s1	0	-8	2	5	396*	0
O=C(COc1ccc2c(-c3ccccc3)cc(=O)oc2c1)NCC1CCC(C(=O)O)CC1 (stereo not given)	0	-18	-3	6	210	.
Cc1ccc(-c2csc(NC(=O)CSc3nc(C)cs3)n2)cc1	0	1	-4	-9	541*	0
c1ccc(N2CCN(C3CCSC3)CC2)cc1 (stereo not given)	0	1	-7	0	817*	1
O=C(NC(=S)Nc1nc2c(ccc3ccccc32)s1)c1cccs1	0	4	2	17	9	.
Cc1cc2c(cc1C)-c1nnc(-c3ccc4ccccc4n3)n1C(C)(C)C2	0	.	.	14	644*	0
CCN(CC)S(=O)(=O)c1cc(NC(=O)COC(=O)CCc2nc3ccccc3s2)ccc1C	0	-11	0	-4	363*	0
COc1cc2c(cc1OC)C(C)N(C(=O)Nc1ccccc1)CC2 (stereo not given)	0	-5	4	-3	6	.
